The text below walks through data of ChEMBL document CHEMBL2218924, “A broad activity screen in support of a chemogenomic map for kinase signalling research and drug discovery” (Biochem J, 2013).

Assay [1] has as its target T1, Ephrin type-B receptor 1 (Homo sapiens) (UniProt P54762).
T1 sequence (whole entry): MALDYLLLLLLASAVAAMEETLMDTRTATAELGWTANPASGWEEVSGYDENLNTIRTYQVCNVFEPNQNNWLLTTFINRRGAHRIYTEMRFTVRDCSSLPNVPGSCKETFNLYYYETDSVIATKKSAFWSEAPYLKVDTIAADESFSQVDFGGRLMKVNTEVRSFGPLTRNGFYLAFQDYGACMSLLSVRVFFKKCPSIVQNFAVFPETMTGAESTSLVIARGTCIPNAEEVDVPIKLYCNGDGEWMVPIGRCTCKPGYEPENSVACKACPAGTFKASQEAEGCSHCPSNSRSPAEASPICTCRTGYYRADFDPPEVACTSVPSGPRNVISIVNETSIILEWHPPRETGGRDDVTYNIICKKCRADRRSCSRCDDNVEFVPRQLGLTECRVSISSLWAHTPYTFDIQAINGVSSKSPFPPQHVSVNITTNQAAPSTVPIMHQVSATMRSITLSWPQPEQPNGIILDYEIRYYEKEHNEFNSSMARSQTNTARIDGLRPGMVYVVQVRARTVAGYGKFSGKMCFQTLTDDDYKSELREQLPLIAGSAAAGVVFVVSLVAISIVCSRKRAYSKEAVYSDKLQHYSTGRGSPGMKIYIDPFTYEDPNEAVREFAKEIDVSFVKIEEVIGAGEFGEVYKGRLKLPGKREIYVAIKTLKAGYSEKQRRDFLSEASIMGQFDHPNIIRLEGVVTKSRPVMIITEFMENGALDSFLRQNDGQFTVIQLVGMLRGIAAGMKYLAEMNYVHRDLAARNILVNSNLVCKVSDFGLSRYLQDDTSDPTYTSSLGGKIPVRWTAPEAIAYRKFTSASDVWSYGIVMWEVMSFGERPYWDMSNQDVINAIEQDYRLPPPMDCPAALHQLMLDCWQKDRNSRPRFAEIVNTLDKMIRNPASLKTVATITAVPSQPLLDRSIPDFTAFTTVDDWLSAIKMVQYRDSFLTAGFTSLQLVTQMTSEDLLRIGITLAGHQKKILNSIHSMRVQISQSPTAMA
Particulars: at 10 µM; call rule not given here.

In assay [2] the target is T2, Ephrin type-B receptor 2 (Homo sapiens) (UniProt P29323).
T2 sequence (whole entry): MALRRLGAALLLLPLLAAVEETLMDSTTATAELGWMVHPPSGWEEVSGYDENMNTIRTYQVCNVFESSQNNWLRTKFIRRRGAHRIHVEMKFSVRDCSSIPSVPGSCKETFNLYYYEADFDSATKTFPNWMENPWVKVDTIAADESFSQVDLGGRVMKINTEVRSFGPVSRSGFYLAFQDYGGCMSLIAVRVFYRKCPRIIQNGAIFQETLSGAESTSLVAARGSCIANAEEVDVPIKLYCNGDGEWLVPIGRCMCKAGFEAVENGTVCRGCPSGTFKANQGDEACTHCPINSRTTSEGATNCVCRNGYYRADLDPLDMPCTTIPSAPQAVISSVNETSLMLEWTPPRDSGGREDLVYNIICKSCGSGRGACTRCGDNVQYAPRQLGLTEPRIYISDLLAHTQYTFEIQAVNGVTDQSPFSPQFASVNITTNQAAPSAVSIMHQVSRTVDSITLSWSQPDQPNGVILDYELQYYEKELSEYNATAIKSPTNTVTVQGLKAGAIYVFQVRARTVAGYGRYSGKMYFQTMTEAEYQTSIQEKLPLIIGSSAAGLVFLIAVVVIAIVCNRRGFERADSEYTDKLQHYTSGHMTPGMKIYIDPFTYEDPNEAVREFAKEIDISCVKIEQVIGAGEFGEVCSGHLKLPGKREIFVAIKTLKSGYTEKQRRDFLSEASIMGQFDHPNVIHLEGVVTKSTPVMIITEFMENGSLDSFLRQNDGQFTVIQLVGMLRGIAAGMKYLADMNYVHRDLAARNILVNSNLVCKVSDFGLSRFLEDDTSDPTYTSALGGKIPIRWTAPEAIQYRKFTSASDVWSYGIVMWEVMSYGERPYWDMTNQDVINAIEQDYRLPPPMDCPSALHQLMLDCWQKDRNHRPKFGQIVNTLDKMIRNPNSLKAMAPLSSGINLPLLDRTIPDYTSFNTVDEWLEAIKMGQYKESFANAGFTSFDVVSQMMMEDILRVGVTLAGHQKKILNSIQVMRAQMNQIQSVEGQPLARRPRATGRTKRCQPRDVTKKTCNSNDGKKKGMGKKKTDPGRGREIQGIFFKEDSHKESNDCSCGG
The conditions noted are these: at 1 µM.

Assay [3] addresses T2, Ephrin type-B receptor 2 (Homo sapiens). Particulars: at 10 µM.
Assay [4] deals with T3, Ephrin type-B receptor 3 (Homo sapiens) (UniProt P54753).
T3 sequence (whole entry): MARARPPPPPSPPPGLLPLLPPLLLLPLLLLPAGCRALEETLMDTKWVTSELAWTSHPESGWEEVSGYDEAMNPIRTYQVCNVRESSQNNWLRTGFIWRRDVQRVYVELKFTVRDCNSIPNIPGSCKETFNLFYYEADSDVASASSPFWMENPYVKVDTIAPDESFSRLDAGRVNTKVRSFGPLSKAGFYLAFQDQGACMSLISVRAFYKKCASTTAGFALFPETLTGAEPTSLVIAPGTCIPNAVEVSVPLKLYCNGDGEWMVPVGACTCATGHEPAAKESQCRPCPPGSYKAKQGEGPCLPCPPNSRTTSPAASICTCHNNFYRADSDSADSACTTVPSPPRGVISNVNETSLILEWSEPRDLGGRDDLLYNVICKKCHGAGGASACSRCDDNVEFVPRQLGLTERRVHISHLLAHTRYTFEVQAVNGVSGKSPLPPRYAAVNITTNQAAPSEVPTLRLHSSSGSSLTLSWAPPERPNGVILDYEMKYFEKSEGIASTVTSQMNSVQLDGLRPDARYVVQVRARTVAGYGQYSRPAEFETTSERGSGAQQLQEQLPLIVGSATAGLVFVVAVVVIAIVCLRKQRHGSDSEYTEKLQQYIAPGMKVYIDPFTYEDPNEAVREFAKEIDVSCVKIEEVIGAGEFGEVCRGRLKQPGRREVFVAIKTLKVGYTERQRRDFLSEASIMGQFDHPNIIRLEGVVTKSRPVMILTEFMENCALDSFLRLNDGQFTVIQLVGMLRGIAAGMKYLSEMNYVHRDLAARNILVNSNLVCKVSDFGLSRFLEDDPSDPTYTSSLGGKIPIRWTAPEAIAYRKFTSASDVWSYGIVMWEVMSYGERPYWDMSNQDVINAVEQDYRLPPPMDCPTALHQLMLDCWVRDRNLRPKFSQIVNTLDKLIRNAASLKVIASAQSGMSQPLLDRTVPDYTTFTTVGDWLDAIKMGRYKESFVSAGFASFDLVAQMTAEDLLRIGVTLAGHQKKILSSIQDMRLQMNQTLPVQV
Particulars: at 1 µM.

Assay [5] concerns the target T3, Ephrin type-B receptor 3 (Homo sapiens). Particulars: at 10 µM.
In assay [6] the target is T4, Ephrin type-B receptor 4 (Homo sapiens) (UniProt P54760).
T4 sequence (whole entry): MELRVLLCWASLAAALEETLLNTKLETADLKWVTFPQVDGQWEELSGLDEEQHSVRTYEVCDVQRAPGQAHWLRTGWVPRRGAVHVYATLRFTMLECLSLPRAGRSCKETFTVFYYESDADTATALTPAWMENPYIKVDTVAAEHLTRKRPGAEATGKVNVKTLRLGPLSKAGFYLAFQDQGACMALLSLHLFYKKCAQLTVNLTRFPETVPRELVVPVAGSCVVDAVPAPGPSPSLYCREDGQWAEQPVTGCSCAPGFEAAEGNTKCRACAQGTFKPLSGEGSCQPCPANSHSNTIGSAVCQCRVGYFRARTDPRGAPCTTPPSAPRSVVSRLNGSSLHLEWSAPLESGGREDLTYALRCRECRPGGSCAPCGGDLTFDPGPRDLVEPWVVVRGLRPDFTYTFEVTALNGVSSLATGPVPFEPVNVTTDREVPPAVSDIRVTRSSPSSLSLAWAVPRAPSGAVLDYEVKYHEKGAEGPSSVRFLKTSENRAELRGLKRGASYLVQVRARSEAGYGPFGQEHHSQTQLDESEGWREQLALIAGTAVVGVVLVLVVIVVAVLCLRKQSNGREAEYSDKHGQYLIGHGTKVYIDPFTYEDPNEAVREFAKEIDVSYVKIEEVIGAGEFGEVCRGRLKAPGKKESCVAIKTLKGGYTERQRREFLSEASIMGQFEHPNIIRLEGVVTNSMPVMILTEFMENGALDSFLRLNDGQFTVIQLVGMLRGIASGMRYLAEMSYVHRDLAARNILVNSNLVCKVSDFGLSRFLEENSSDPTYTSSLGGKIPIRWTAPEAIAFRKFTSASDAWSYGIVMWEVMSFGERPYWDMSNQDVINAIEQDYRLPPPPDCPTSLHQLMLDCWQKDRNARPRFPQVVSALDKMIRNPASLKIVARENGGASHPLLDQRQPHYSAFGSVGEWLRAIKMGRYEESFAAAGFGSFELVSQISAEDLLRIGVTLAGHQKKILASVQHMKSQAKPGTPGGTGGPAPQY
The conditions noted are these: at 1 µM.

Assay [7] addresses T4, Ephrin type-B receptor 4 (Homo sapiens). Particulars: at 10 µM.
The target of assay [8] is Receptor tyrosine-protein kinase erbB-4 (Homo sapiens) (UniProt Q15303). Particulars: at 1 µM.
Receptor tyrosine-protein kinase erbB-4 (Homo sapiens), sequence (Q15303 whole entry): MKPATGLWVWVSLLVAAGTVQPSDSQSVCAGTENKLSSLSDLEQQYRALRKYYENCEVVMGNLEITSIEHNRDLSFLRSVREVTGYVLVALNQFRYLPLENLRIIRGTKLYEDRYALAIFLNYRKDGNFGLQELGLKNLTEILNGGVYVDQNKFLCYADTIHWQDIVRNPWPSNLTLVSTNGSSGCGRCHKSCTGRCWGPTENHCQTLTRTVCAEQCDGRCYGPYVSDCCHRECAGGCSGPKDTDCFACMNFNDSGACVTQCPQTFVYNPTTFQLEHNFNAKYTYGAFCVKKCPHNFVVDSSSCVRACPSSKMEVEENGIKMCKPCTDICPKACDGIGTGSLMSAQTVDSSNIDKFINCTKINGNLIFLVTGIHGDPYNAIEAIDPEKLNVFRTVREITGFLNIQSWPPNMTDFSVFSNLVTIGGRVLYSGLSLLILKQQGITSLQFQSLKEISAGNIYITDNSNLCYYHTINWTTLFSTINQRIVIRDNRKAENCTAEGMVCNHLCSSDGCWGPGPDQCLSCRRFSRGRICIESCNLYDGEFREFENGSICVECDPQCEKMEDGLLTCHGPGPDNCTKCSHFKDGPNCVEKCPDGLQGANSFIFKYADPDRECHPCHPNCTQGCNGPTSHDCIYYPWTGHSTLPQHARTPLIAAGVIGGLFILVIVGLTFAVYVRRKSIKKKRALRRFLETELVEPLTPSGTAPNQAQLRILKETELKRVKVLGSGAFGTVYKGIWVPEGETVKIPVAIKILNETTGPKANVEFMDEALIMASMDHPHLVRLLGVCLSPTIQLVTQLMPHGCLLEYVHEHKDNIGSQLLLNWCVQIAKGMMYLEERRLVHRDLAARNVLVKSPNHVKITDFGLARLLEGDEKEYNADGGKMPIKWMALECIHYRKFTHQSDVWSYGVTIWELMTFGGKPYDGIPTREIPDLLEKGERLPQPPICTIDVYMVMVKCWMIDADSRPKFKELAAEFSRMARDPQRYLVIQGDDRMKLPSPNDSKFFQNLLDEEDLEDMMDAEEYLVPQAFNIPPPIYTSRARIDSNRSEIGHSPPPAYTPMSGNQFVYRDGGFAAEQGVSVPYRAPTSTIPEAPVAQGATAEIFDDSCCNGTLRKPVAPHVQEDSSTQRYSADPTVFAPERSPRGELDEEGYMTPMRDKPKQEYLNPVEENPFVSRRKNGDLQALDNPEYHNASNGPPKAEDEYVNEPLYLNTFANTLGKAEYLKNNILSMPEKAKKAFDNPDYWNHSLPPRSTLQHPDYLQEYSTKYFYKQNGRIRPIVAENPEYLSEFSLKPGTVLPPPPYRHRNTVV
Assay [9] shares this target. The conditions noted are these: at 10 µM.
The target in assay [10] is Focal adhesion kinase 1 (Homo sapiens) (UniProt Q05397). The conditions noted are these: at 1 µM.
Focal adhesion kinase 1 (Homo sapiens), sequence (Q05397 2-1052 limits assumed): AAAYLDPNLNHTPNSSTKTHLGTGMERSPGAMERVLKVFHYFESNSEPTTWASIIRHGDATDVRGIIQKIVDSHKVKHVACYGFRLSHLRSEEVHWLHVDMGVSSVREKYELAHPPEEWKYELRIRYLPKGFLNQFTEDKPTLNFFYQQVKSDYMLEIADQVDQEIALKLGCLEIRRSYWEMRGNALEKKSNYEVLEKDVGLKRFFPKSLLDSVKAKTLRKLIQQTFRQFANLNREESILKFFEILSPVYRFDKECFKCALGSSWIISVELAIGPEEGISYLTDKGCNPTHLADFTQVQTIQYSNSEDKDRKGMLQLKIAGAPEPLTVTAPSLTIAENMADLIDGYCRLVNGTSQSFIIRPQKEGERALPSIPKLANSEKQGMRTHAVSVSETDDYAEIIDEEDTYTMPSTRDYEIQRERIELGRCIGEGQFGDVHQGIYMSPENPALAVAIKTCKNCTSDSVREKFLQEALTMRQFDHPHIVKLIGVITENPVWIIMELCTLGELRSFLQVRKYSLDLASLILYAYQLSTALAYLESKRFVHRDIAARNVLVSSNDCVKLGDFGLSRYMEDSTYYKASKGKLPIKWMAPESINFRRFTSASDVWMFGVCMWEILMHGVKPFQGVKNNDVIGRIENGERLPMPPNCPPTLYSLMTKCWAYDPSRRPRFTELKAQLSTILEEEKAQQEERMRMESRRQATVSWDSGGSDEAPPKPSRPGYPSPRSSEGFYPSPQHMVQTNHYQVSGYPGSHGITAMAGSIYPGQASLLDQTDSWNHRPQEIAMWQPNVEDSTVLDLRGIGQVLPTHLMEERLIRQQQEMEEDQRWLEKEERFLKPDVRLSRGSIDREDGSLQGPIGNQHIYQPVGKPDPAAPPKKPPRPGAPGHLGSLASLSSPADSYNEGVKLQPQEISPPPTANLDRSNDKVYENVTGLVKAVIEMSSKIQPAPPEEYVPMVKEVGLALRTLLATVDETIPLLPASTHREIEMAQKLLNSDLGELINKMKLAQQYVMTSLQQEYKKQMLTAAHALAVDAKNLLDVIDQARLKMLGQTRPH

For the compound `O=C1NC(=O)/C(=C/c2ccc3c(c2)OC(F)(F)O3)S1`, the residual activity – broadly, the signal under treatment as a percentage of the control signal – is 106% in assay [1]; 108% in assay [2]; 110% in assay [3]; 125% (inactive) in assay [4]; 109% in assay [5]; 118% in assay [6]. In addition, the residual activity in assay [7] came to 121%; in [8] it was 98%; in assay [9], 101%; in assay [10] it was 112%.
